# Experimental data taken from PubChem BioAssay AID504373 (National Center for Advancing Translational Sciences (NCATS), 2011).
# Inconclusive results are not listed. Calls of active or inactive are those of the source.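 How the source made its calls: active means fewer circulating green fluorescent tagged thrombocytes in treated fish, with no visible harm to the embryos; inconclusive means compound visibly harmful to the embryos; inactive means no drop in circulating tagged thrombocytes.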
# Experiment: qHTS Assay for Compounds Blocking the Interaction Between CBF-beta and RUNX1 for the Treatment of Acute Myeloid Leukemia: Zebrafish assay for Hematopoiesis, SAR for Probe
# Details: GFP-cd41 zebrafish embryos, microscopy, 5 days, stronger effect = lower value
# Source text: NIH Chemical Genomics Center [NCGC] NIH Molecular Libraries Probe Production centers Network [MLPCN] MLPCN Grant: X01MH083259-01 Assay Submitter (PI): Paul Liu NCGC Assay Overview: Core Binding Factor (CBF) abnormalities are associated with 20-25% of all acute myeloid leukemias (AML), of which 5-10% are further sub classified as acute myelomonocytic leukemia with eosinophilia, also known as M4Eo in the FAB classification scheme. This subtype of leukemia is usually associated with chromosome 16 inversion (p13:q22). Chromosome 16 inversion results in formation of the fusion oncogene CBFB-MYH11, which encodes the fusion protein CBF-beta-SMMHC. […] It has been hypothesized that the interference of CBF-beta and RUNX1 binding could have therapeutic implications for patients with CBF mediated leukemias. We developed a CBF-beta and RUNX1 binding assay in AlphaScreenTM format and optimized it for high throughput screening to search for inhibitors. The goal of this project is to screen MLPCN's compound collection (MLSMR) for identifying the inhibitors of the interaction between CBF-beta and RUNX1 proteins as research probes. If these probes work well in the animal models, the ultimate goal of this project is to development a new drug treatment for this disease. […] These fish contain a genomic modulation where GFP has been fused to cd41, a marker for thrombocytes, and thus circulating thrombocytes can be easily imaged in anesthetized fish.
# Assay protocol: GFP-cd41 zebrafish were kindly provided by the Liu lab. Zebrafish embryos were incubated with compound (<0.1% DMSO final) at 48 hours post fertilization, for 5 days. Embryos were manually scored under a microscope with GFP illumination for circulating GFP-tagged thrombocytes. Keywords: MLSMR, MLPCN, NIH Roadmap, qHTS, NCGC, Core binding factor, CBF, CBF-beta, Acute myeloid leukemia
Compound,fish with circulating GFP thrombocytes (at 25 µM),fish with circulating GFP thrombocytes (at 50 uM)
CCN(CC)CCN1C(=O)CN=C(c2ccccn2)c2cc(Cl)ccc21,66.7% (active),66.7%
CCN(CC)CCN1C(=O)CN=C(c2ccc[nH]2)c2cc(Cl)ccc21,45.8% (active),70.8%
CN1C(=O)CN=C(c2ccc[nH]2)c2cc(Cl)ccc21 (tested in a mixture with another compound),29.2% (active),0%
